The record followed here is ChEMBL document CHEMBL3988442, “University of Dundee, Small-Polar-MMV Screening Library” (2021).

What all share (parameters): scale not given: direction of the effect not stated beside the values
In test [1] the target is Protein translocase subunit SecA (Escherichia coli (strain K12)) (UniProt P10408). Nature of the test: Assay to Identify E. coli SecA ATPase Inhibitors. In kind it is functional. To be noted: 30 µM.
Test [2] deals with T1, Ubiquitin-activating enzyme e1, putative (Leishmania donovani (strain BPK282A1)) (UniProt E9BSI1).
T1 sequence (whole entry): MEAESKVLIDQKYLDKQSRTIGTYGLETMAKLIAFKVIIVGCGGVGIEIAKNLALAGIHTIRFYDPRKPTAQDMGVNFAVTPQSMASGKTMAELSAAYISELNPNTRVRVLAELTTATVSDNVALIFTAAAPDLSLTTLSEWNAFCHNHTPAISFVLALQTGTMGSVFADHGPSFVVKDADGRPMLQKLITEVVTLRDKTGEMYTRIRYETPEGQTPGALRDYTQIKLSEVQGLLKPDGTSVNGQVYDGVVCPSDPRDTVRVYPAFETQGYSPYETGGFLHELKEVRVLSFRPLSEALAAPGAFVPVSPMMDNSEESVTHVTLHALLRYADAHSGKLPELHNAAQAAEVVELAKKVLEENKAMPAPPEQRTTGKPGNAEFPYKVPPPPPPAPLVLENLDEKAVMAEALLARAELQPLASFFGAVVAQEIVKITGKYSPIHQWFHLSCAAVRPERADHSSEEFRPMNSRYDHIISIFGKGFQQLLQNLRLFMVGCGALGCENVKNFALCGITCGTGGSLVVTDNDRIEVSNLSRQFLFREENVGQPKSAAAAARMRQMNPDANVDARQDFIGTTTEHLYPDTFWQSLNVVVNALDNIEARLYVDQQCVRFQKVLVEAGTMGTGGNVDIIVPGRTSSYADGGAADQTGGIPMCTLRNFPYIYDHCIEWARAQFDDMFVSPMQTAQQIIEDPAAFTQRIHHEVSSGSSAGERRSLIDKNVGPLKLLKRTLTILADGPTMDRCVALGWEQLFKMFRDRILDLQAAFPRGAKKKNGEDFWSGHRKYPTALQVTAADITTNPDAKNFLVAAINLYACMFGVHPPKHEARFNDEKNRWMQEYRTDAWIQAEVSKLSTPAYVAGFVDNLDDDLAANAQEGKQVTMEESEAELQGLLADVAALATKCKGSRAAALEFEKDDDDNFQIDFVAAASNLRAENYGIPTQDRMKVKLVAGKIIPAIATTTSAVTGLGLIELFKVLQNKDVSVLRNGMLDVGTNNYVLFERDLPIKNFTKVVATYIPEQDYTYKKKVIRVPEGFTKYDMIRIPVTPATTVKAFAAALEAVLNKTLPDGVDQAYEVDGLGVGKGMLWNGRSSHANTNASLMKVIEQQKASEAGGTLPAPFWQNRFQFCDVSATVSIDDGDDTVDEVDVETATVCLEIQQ
Nature of the test: Leishmania donovani Ubiquitin Activating Enzyme (LdE1). In kind it is functional. As to conditions: 30 µM.

The target of test [3] is AMP-activated protein kinase, AMPK (Homo sapiens) (UniProt P54646+O43741+P54619+Q9UGJ0+Q9Y478+Q13131+Q9UGI9). As to the kind of experiment: AMP-dependent Kinase enzyme assay. An in vitro enzyme assay that detects ADP turnover that is directly proportional to AMPK activity. This uses naive AMPK that is activated during the assay with MK-8722. In kind it is functional. As to conditions: 30 µM.

In test [4] the target is Sialic acid-binding Ig-like lectin 9 (Homo sapiens) (UniProt Q9Y336). As to the kind of experiment: Hs-Siglec9 ALPHAscreen SOP 20170721. As to conditions: 10 µM. A general note: Alpha assays give light when donor and acceptor beads are brought close together.
Sialic acid-binding Ig-like lectin 9 (Homo sapiens), sequence (Q9Y336 whole entry): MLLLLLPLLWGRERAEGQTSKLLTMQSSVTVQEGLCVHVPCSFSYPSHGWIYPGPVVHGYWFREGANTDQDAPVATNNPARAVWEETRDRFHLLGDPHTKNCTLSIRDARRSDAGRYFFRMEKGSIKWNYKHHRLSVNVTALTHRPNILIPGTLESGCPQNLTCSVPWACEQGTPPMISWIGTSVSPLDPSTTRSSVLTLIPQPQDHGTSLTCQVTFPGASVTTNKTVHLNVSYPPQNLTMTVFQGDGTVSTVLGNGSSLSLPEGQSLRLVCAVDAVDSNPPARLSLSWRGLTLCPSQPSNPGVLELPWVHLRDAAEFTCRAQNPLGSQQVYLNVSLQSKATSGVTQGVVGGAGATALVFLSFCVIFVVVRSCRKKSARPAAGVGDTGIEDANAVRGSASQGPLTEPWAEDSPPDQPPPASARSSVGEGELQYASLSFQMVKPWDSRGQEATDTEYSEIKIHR
The next test relates to Trypanosoma cruzi. As to the kind of experiment: Trypanosoma cruzi phosphomannomutase and mannose-1-phosphate guanylyltransferase assay. In kind it is functional. As to conditions: 10 µM.
Test [5] concerns the target T2, Arginase-2, mitochondrial (Homo sapiens) (UniProt P78540).
T2 sequence (whole entry): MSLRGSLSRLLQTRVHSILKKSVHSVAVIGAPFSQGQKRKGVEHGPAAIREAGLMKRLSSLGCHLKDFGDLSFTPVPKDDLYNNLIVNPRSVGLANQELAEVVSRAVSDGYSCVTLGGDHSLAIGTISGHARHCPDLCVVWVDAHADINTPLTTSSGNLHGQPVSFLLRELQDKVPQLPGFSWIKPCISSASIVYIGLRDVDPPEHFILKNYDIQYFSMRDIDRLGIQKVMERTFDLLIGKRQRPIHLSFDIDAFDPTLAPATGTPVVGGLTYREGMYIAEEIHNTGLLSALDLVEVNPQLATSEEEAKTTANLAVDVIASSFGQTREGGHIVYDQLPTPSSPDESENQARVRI
As to the kind of experiment: in vitro enzyme assay to detect the production of urea directly proportional to the activity of Arginase II. Further: in the data most compounds retested in dose-response had high values. In kind it is functional. To be noted: 33.3 µM.

The target of test [6] is T3, Proteasome subunit beta (Trypanosoma cruzi) (UniProt O96673).
T3 sequence (whole entry): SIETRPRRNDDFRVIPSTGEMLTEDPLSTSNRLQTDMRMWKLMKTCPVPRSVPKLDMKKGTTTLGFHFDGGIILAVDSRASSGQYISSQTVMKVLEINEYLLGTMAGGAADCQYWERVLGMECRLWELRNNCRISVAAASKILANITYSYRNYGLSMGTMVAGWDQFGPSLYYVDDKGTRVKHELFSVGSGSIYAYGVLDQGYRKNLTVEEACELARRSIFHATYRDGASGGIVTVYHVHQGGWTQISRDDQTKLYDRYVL
As to the kind of experiment: Trypanosoma cruzi proteasome chymotrypsin-like activity (TcProtChymo) assay. Further: in the data most compounds retested in dose-response had high values. In kind it is functional. To be noted: 9.37 µM.

The species named for a further test is Homo sapiens. Nature of the test: To identify inhibition of the IFN signalling (Jak-Stat) pathway via expression of an eGFP reporter gene under the control of an IFN-stimulated response element (ISRE) containing MxA promoter. In kind it is functional. To be noted: 30 µM.
The target in test [7] is T4, Tyrosyl-tRNA synthetase, putative (Trypanosoma cruzi (strain CL Brener)) (UniProt Q4DSP6).
T4 sequence (whole entry): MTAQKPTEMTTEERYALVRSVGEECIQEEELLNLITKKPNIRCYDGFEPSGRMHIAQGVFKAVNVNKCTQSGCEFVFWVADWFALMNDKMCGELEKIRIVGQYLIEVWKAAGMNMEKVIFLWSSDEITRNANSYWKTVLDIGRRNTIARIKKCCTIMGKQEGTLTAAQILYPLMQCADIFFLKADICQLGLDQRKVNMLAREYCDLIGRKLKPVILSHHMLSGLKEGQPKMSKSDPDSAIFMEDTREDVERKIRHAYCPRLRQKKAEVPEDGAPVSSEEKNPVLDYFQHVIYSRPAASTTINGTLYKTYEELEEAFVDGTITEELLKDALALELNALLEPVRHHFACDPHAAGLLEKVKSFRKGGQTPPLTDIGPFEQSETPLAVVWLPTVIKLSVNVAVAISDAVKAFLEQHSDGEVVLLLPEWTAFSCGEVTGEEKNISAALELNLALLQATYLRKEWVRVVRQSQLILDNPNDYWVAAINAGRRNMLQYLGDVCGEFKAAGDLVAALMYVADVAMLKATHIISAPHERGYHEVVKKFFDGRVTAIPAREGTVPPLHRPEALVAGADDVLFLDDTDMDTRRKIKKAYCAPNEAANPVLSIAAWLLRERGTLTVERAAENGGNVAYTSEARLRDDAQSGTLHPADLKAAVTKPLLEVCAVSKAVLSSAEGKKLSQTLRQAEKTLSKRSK
As to the kind of experiment: Trypanosoma cruzi tyrosyl tRNA synthetase (TcYRS) _High Tyrosine SOP. Further: in the data most compounds retested in dose-response had high values. In kind it is functional. As to conditions: 30 µM.

Test [8] deals with T4, Tyrosyl-tRNA synthetase, putative (Trypanosoma cruzi (strain CL Brener)). Nature of the test: Trypanosoma cruzi tyrosyl tRNA synthetase (TcYRS) SOP. In kind it is functional. To be noted: 30 µM.
In test [9] the target is Chromo domain-containing protein 1 (Saccharomyces cerevisiae (strain ATCC 204508 / S288c) (Baker's yeast)) (UniProt P32657). As to the kind of experiment: ScCHD-1 Enzyme Inhibition Assay. Further: in the data most compounds retested in dose-response had high values. In kind it is functional. To be noted: 30 µM.
Chromo domain-containing protein 1 (Saccharomyces cerevisiae (strain ATCC 204508 / S288c) (Baker's yeast)), sequence (P32657 whole entry, the tested form may be a part): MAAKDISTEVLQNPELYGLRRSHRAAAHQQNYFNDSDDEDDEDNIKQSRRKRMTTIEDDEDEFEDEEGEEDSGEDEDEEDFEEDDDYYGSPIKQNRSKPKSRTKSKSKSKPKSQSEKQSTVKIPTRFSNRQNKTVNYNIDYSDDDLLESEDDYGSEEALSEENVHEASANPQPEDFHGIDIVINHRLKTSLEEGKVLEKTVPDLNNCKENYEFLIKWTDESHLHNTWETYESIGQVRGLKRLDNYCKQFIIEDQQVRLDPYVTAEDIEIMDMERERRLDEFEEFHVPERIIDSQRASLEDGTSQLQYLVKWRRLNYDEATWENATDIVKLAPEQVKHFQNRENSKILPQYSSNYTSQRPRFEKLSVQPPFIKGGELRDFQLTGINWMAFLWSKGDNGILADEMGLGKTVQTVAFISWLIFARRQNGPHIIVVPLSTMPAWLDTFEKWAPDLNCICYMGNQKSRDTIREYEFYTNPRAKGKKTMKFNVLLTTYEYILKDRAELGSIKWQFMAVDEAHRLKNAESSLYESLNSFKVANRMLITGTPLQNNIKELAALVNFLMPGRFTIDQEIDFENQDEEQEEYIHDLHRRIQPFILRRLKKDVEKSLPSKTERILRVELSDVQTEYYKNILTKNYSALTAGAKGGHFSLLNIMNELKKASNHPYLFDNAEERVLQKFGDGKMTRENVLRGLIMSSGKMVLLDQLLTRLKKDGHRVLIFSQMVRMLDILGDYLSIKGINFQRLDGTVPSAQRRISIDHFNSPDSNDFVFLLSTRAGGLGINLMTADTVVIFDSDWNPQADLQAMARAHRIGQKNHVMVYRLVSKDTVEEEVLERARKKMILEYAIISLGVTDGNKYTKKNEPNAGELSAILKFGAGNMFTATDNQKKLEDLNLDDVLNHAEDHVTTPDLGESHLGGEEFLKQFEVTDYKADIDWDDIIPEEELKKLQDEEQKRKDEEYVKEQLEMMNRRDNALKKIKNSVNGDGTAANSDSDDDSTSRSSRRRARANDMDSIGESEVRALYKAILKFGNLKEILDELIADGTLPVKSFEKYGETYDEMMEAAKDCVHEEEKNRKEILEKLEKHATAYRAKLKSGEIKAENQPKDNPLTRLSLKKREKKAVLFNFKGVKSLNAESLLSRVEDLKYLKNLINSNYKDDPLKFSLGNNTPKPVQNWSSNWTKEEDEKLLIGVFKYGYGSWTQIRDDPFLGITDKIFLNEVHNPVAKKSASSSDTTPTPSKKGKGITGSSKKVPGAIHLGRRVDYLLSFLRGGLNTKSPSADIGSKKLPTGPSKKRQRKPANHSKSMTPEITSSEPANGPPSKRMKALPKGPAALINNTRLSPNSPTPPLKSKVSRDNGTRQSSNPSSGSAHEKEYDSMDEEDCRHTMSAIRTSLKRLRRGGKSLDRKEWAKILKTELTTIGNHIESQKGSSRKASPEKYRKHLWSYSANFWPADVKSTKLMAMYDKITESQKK

For some of these results: Potency and affinity values are given separately.

Protein translocase subunit SecA (Escherichia coli (strain K12)), sequence (P10408 whole entry): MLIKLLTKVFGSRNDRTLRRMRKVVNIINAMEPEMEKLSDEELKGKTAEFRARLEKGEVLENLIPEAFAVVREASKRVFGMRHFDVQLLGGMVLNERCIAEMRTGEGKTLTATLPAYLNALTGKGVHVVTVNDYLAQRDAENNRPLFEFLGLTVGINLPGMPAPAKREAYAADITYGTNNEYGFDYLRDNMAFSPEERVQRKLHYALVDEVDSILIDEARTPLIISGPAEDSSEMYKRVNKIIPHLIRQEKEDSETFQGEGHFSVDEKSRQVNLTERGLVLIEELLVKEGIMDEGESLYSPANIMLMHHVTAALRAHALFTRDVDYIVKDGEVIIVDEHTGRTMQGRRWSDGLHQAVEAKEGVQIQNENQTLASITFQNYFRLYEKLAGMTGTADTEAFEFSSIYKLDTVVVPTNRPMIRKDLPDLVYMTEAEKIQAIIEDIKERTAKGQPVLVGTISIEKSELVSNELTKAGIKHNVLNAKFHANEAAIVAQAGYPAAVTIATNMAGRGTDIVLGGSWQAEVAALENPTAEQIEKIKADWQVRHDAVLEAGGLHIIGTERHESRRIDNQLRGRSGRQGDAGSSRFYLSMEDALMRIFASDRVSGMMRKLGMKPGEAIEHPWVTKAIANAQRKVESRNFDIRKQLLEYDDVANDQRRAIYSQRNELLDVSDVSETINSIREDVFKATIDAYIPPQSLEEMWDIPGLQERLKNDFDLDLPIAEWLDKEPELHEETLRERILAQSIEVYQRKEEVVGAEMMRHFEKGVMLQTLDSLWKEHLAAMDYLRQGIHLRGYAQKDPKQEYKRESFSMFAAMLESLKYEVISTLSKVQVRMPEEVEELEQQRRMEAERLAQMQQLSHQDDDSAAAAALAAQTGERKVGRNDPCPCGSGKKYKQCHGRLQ

Turning to `CN(C)C(=O)C1CN(Cc2ccccc2)CCN(S(C)(=O)=O)C1` (stereo unspecified), the Percent Effect was -5.51% in test [1]; 17.6% in [2]; 8.68% in test [3]; 7.06% in test [4]; 4.35% with Trypanosoma cruzi; -3.02% in test [5]. For the same compound, the Percent Effect is 3.12% in [6]; 11.2% in the test listed under Homo sapiens; 2.15% in [7]; 9.09% in test [8]; -19.2% in test [9].
Turning to `CN(CC1CN(Cc2cn3ccsc3n2)CCO1)c1cccnn1` (stereo unspecified), the Percent Effect is -3.37% in [1]; 26% in [2]; -3.91% in test [3]; -12.4% in [4]; -7.54% with Trypanosoma cruzi; 1.47% in test [5]. For the same compound, the Percent Effect is 23.5% in [6]; 15% in the test filed under Homo sapiens; 4.76% in test [7]; 21.2% in test [8]; -26.4% in test [9].
On to `Cc1ccc(CN2CCCn3nnc(COCC4CC4)c3C2)s1`, for which the Percent Effect was 0.823% in test [1]; 16% in test [2]; 9.89% in [3]; -6.88% in test [4]; -2.76% with Trypanosoma cruzi; -11% in test [5]. The Percent Effect is 6.96% in test [6]; 12.7% in the test listed under Homo sapiens; 5.32% in test [7]; 11.5% in test [8]; -3.12% in test [9].
Consider `O=S(=O)(C1CC1)N1C[C@H]2CCC[C@@]2(COc2ccccn2)C1`, for which the Percent Effect was -0.747% in test [1]; 14.7% in [2]; 2.3% in [3]; 3.09% in test [4]; -4.32% in the test on Trypanosoma cruzi; 5.81% in test [5]. Further, the Percent Effect was 15.3% in test [6]; -6.25% in the test filed under Homo sapiens; 3.17% in test [7]; 10.3% in test [8]; -5.69% in test [9].
Consider `Cc1ccc(C(=O)NC2CCN(C(=O)Nc3ccccn3)CC2)o1`, for which the Percent Effect in test [1] is -3.11%; in test [2] it was 10.4%; in test [3], -3.63%; in [4] it was -17.5%; with Trypanosoma cruzi, -7.15%; in test [5] it was -2.32%. Besides, the Percent Effect is 6.71% in test [6]; 9.29% in the test listed under Homo sapiens; 2.86% in test [7]; 14.1% in test [8]; -18.9% in test [9].
Take `Cc1ccc(NC2CCN(C(=O)Cn3nc(C)cc3C)CC2)nn1`: the Percent Effect in test [1] is -1.08%; in test [2] it was 15.8%; in test [3], -0.776%; in test [4], 6.59%; in the test on Trypanosoma cruzi it was -0.376%; in test [5] it was -0.766%. The Percent Effect in test [6] is 17.9%; in the test filed under Homo sapiens, 6.37%; in [7], 3.43%; in test [8], 12.2%; in [9], -1.72%.
`O=C(c1ccc(NC2CC2)nc1)N1CCCC(n2cccn2)C1` (stereo unspecified): the Percent Effect in test [1] is -6.81%; in test [2] it was 5.26%; in [3], -1.25%; in [4], 1.67%; with Trypanosoma cruzi, -4.51%; in test [5] it was 2.3%. Also, the Percent Effect in [6] was 3.51%; in the test filed under Homo sapiens it was 18.5%; in [7], 0.49%; in test [8], 7.32%; in test [9] it was -0.025%.
In the case of `Cc1csc(Nc2cc(C3CCCCN3C)nc(C)n2)n1` (stereo unspecified), the Percent Effect in [1] is 1.97%; in [2], 8%; in test [3], 7.4%; in test [4], -13.6%; with Trypanosoma cruzi, -5.71%; in test [5] it was 3.5%. For the same compound, the Percent Effect in test [6] is 17.5%; in the test listed under Homo sapiens, 14.7%; in test [7], 4.25%; in test [8], 6.41%; in test [9], -0.0696%.
`CCC(O)CN1CCN(C(=O)c2cccn2Cc2ccccc2)CC1` (stereo unspecified): the Percent Effect was -7.42% in [1]; 10.1% in test [2]; -1.72% in test [3]; 3.91% in test [4]; -5.95% with Trypanosoma cruzi; -0.38% in [5]. Also, the Percent Effect in test [6] was -3.69%; in the test filed under Homo sapiens it was 20.8%; in [7], 0.493%; in test [8] it was 11.4%; in test [9] it was -3.89%.
`CCNC(=O)NC(=O)CSC(C)c1ccccc1F` (stereo unspecified): the Percent Effect in test [1] is -2.26%; in test [2], 0%; in [3] it was -7.52%; in [4] it was 16.2%; with Trypanosoma cruzi, 3.8%; in test [5], 16.7%. In addition, the Percent Effect in [6] was 11.3%; in the test listed under Homo sapiens it was -1.43%; in test [7], 3.83%; in test [8], 25.9%; in test [9], -6.89%.
For the compound `Cc1cc(C2CCCN(CCCS(=O)(=O)c3ccccc3)C2)n[nH]1` (stereo unspecified), the Percent Effect was -0.801% in [1]; 15.2% in test [2]; -4.79% in test [3]; -8.5% in [4]; -3.87% in the test with Trypanosoma cruzi; 6.46% in test [5]. Also, the Percent Effect in [6] was 4.34%; in the test listed under Homo sapiens, 18.4%; in test [7], 4.43%; in [8] it was 11.4%; in test [9] it was -5.44%.
